# From PubChem BioAssay (Tox21)
# Several values for one entry are separate records, joined by “and”; a condition that tells them apart may be missing. Equal values may be shown once. Results filed as inconclusive are left out. Some compounds were tested as several samples or in several runs, with calls that do not always agree. A number with no mark means an inactive call. Activity calls are given as the source filed them. Calls follow the shape of the dose curve; as a rule, active = well fitted cell-killing curve with a large enough effect in the repeat runs; inconclusive = weak or mixed curves, or effect the other way; inactive = flat fitted curve, though single readings scatter.
# Assay: qHTS RealTime-Glo MT Cell Viability Assay in HEK293 cells - 40 hour (AID 1224874); also: nearly all actives have a fitted effect of over 50% in size
# Conditions: RealTime-Glo luminescence; max response: hits give low values
# Excerpt: U.S. Tox21 Program National Center for Advancing Translational Sciences [NCATS] NIH Chemical Genomics Center [NCGC] U.S. Environmental Protection Agency [EPA] National Institutes of Environmental Health Sciences [NIEHS] National Toxicology Program [NTP] U.S. Food and Drug Administration [FDA] Tox21 Assay Overview: Measure of cell viability is critical in the cell-base assay. Analysis of cell viability is necessary for the characterization of cell responses to cytotoxic drugs and environmental stress. A RealTime-Glo MT Cell Viability Assay to monitor cell viability in real time of continues cell culture during 40 hours of compound treatment was used to screen Tox21 10K library compounds in Hek293 cells. The RealTime-Glo MT Cell Viability Assay is a nonlytic, homogeneous, bioluminescent method to measure cell viability in real time using a simple, plate-based method. The assay involves adding NanoLuc luciferase and a cell-permeant prosubstrate to cells in culture. Viable cells reduce the proprietary prosubstrate to generate a substrate for NanoLuc luciferase. This substrate diffuses from cells into the surrounding culture medium, where it is rapidly used by the NanoLuc Enzyme to produce a luminescent signal. The signal correlates with the number of viable cells, making the assay well suited for cytotoxicity studies.
# Tox21 Assay Protocol Summary: The mixture of Hek293 cell suspension and reagents were dispensed at 600cells/6 ul/well in 1536-well tissue culture treated black solid bottom plates using a Multidrop dispenser. After the assay plates were incubated at a 37 C/5% CO2 incubator for 5 hours, 23 nL of compounds dissolved in DMSO, positive and negative controls was transferred to the assay plate by a pintool work station. The plates were incubated at 37 C for 40 hours. The luminescence intensity were measured at 0h, 8h, 16h, 24h, 32h and 40h time points using ViewLux plate reader during compound treatment.
# % is scaled to controls: 0 for no effect and ±100 for the full control effect; potency is read from the fitted curve at half-maximal effect.
Compound,max response,Potency
O=C(Cl)c1ccc(C(=O)Cl)cc1,-18.9% and 3.42%,
Nc1cccc(N)n1,0.328% and -0.427%,
CCCCCC(C)=O,0.796% and 0.918%,
OC[C@H]1O[C@@H](Oc2ccc(O)cc2)[C@H](O)[C@@H](O)[C@@H]1O,3.45% and 3.98%,
CCc1cccc(CC)c1N,1.74% and 8.01%,
Nc1nc(N)c2nc(-c3ccccc3)c(N)nc2n1,-27.6%,24.8 µM (active) and 19.5 µM (active)
CCN(CC)CCNC(=O)c1ccc(N)cc1,3.82% and 1.96%,
Cc1ccccc1C=O,5.78% and -0.406%,
c1cnc2c(c1)ccc1cccnc12,,3.12 µM (active) and 7.76 µM (active) and 6.92 µM (active)
Cc1cc(C)c(O)c(C)c1,3.39% and -0.795%,
O=C1OC(=O)c2c(Cl)c(Cl)c(Cl)c(Cl)c21,1.44%,
CCCCCNCCCCC,4.14% and 0.383%,
O=Cc1ccc(CO)o1,-0.203% and -12.4%,
CC(=O)C(C)C,9.65%,
CCCOC(=O)NCCCN(C)C,3.11% and 1.66%,
N#CCC(=O)O,-0.419% and 10.1%,
CC(=O)OC/C=C(\C)CCC=C(C)C,-1.95% and 0.392%,
CCc1cccc(O)c1,-1.01% and 0%,
CC(C)(CO)CO,3.9% and 0.954%,
CCCCCCC(=O)O,0.822% and 2.88%,

Compound,max response,Potency
COc1c(Cl)ccc(Cl)c1C(=O)O,2.72% and -3.19%,
Cc1cc(C)cc(O)c1,6.28% and 8.82%,
O=c1n(CCCN2CCN(c3cccc(Cl)c3)CC2)nc2ccccn12,,13.8 µM (active) and 9.52 µM (active)
NC(=O)c1ncn([C@@H]2O[C@H](CO)[C@@H](O)[C@H]2O)n1,2.04%,
O=C1C(N(CO)C(=O)NCO)N(CO)C(=O)N1CO (stereo not given),0.683% and 1.21%,
O=C(O)C1=NN(c2ccc(S(=O)(=O)O)cc2)C(=O)C1,6.57% and 2.54%,
O=c1c(O)c(-c2ccc(O)c(O)c2)oc2cc(O)cc(O)c12,-22.5%,
CN1CCCC1=O,8.67% and -2.64%,
CCCCCCCCCCCCCC(=O)O,-22.5% and -9.69%,
CN1Cc2c(N)cccc2C(c2ccccc2)C1 (stereo not given),-23.8% and -3.82%,
OCC(O)CS (stereo not given),14.9% and 3.08%,
Brc1ccc(Oc2ccc(Br)cc2)cc1,-1.97% and -5.7%,
CC(O)CNCC(C)O (stereo not given),3.16%,
NC(=O)NC(N)=O,1.11% and 4.69%,
CO[Si](CCCNCCN)(OC)OC,4.43% and -18.7%,
CC(=O)c1nccs1,1.39% and 3.29%,
C=C(CC(=O)O)C(=O)O,2.09% and -0.881%,
C[Si](C)(C)N[Si](C)(C)C,2.88% and 0.469%,
O=[N+]([O-])c1ccccc1C(F)(F)F,3.79% and 8.48%,
